About 1,700 (74%) of roughly 2,300 compounds were called active. No rule for the calls is given here. So high a share suggests a set chosen from earlier hits. The list shows a part of the results. Entries with a potency or affinity are not part of this list.
Experiment: Confirmatory growth inhibition assay, Mycobacterium tuberculosis H37Rv, absence of glycerol (AID 449764);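 also: growth read after 7 days of incubation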
Details: no glycerol; series mostly up to 100 µM

SMILES	outcome
C=CCn1c(Cc2cccs2)nnc1SCC(=O)Nc1ccc(C(=O)OCC)cc1	inactive
CCCCCCCC(=O)N/N=C(/C)c1c(O)cc(C)oc1=O	inactive
CN1CCN(CC/C=C2/c3ccccc3Sc3ccc(S(=O)(=O)N(C)C)cc32)CC1	inactive
O=c1oc2cc(O)ccc2c2ccccc12	inactive
CCCCCOc1ccc(N2C(=O)C3C4C=CC(C3C2=O)N(C)C4=O)cc1 (stereo unspecified)	inactive
O=c1c2cc(-c3ccccc3)sc2ncn1/N=C/c1ccco1	inactive
O=C(NC1CCCCC1)C(c1ccc2ncccc2c1)N(Cc1ccco1)C(=O)c1ccc2c(c1)OCCO2 (stereo unspecified)	inactive
CCCCc1ccc(NC=C2C(=O)OC3(CCCCC3)OC2=O)cc1	inactive
O=C(Nc1ccc(N2CCOCC2)c(Cl)c1)c1c(F)c(F)c(F)c(F)c1F	inactive
Cc1cc(N2CCCCC2)n2ncc(-c3ccc(Cl)cc3)c2n1	inactive
CCSCc1nnc(SCC(=O)Nc2cccc(SC)c2)n1C	inactive
Cc1ccc(C(=O)N/N=C/C=C/c2ccccc2)cc1	inactive
Cc1nn(Cc2ccccc2)c(C)c1C(=O)OCC(=O)c1cc(C)n(CC(F)(F)F)c1C	inactive
CCCCCC(=O)Nc1cccc2ccccc12	inactive
Cc1cc(C)c2nc(N3CCCC(C(=O)N4CCN(c5ncccn5)CC4)C3)sc2c1 (stereo unspecified)	inactive
Cc1c(NC(=O)c2ccc([N+](=O)[O-])o2)cccc1-c1nc2ncccc2o1	inactive
CCCCCOC(=O)Nc1nnc(CCCCC)s1	inactive
C/C(CC(=O)Nc1ccc(C)c(Cl)c1)=N\NC(=O)Cc1cnc(N)s1	inactive
Cc1ccc(N/N=C/C=C/c2ccco2)cc1	inactive
CCOC(=O)N1CCN=C1SCc1ccc(C(F)(F)F)cc1	inactive
O=C(CSc1nc2ccccc2[nH]1)N1c2ccccc2Sc2ccccc21	inactive
CCOC(=O)Oc1ccc2oc(C)c(C(=O)OCCOC)c2c1	inactive

SMILES	outcome
C=CC[N@@+]12CC[C@]34c5ccccc5N5/C=C6\C7N(/C=C(\C53)[C@@H](C[C@@H]41)/C(=C/CO)C2)c1ccccc1[C@@]71CC[N@@+]2(CC=C)C/C(=C\CO)[C@@H]6C[C@@H]12 (stereo partly specified)	inactive
CCOC(=O)c1c(CN2CCN(Cc3ccccc3)CC2)n(C)c2cc(Br)c(OC)cc12	inactive
O=C1N[C@@H](Cc2ccccc2)C(=O)N2[C@H]3Nc4ccccc4[C@@]3([C@]34C[C@H]5C(=O)N[C@@H](Cc6ccccc6)C(=O)N5[C@H]3Nc3ccccc34)C[C@@H]12	inactive
CCC(=O)c1coc2ccc(O)cc12	inactive
CC(C)NCC(O)c1ccc(O)c(O)c1 (stereo unspecified)	inactive
CCc1ccc(-n2nc3cc(C)c(N)cc3n2)cc1	inactive
CCOc1ccc(N2C(=O)CS/C2=C(\C(Cl)=C(Cl)Cl)[N+](=O)[O-])cc1	inactive
CC(=O)c1c(C)n([O-])c2cc(F)c(F)cc2[n+]1=O	inactive
CCCCn1c(-c2ccc(C(C)(C)C)cc2)nc2cc3[nH]c(=O)c(C(C)C)nc3cc21	inactive
Cc1nn(-c2ccccc2)c(N2CCCC2)c1/C=N/Nc1ccc(S(N)(=O)=O)cc1[N+](=O)[O-]	inactive
CC(=O)/C(=N\Nc1ccc(C)cc1)N1CCOCC1	inactive
Cc1ccc(C(=O)CCC(=O)OCC(=O)Nc2c(C)nn(-c3ccccc3)c2C)cc1	inactive
CCCCCn1c(CN2CCN(c3cccc(Cl)c3)CC2)nc2c1c(=O)[nH]c(=O)n2C	inactive
Cc1ccc(Sc2ccc(/C=C3/C(=O)NN(c4ccccc4)C3=O)o2)cc1	inactive
CSc1cccc(N=C2C(=O)Nc3ccccc32)c1	inactive
COc1cccc(C(=O)/C=C2\Sc3ccccc3N2C)c1	inactive
Fc1ccc(-c2nnc(CSc3nnc(-c4cccs4)o3)o2)cc1	inactive
CC/C(=C\C(=O)c1cccnc1)Nc1ccc(C)c(C)c1	inactive
C=C(C)C1CC=C(C)/C(=N/NC(=O)CNc2ccc(OCC)cc2)C1 (stereo unspecified)	inactive
Cc1[nH]nc2nc3c(c(OC(=O)c4ccccc4)c12)c(=O)n(C)c(=O)n3C	inactive
O=C1CC(Nc2ccc3ccccc3c2)C(=O)N1Cc1ccccc1 (stereo unspecified)	inactive
O=C(COC(=O)C1CCN(c2ccc(C(F)(F)F)cn2)CC1)Nc1ccc(F)cc1[N+](=O)[O-]	inactive

SMILES	outcome
Cc1ccc(N=Nc2c(C)[nH]n(C(N)=S)c2=O)cc1	inactive
O=C(Nc1cccc(C(F)(F)F)c1)c1ccc2nc(-c3ccco3)c(-c3ccco3)nc2c1	inactive
Nc1cccc(-c2cc3ccccc3oc2=O)c1	inactive
CC(C)c1nnc(NC(=O)CCC(=O)N2CCN(c3ccc(Cl)cc3)CC2)s1	inactive
CCCC(=O)Nc1sc2c(c1C#N)CCCCC2	inactive
O=[N+]([O-])c1ccc(COc2ccc(-c3[nH]ncc3-c3ccc(Cl)cc3)c(O)c2)cc1	inactive
Cc1nc(S/C(=C/c2ccc(-c3ccc(Cl)cc3)o2)C(=O)O)n[nH]1	inactive
Cc1ccc(NN=C2c3ccccc3-c3ccccc32)cc1	inactive
CN1CCC(=NNC(=O)C(=O)Nc2ccccc2F)CC1	inactive
O=C(Nc1cccc(-c2ccc(N3CCCCC3)nn2)c1)c1ccc(Br)o1	inactive
CCOC(=O)c1sc(C)c2c(=O)n(CC(=O)c3ccc(Br)cc3)nnc12	inactive
CCOC(=O)c1ccc(N2CC(O)=C(c3nc4ccccc4c(=O)[nH]3)C2=N)cc1	inactive
Cc1ccc(-c2cccc(NC(=O)C3C4C=CC(C4)C3C(=O)O)c2)o1 (stereo unspecified)	inactive
CCN(CC)S(=O)(=O)c1cccc(NC(=O)Nc2cccc(C(F)(F)F)c2)c1	inactive
CC1Nc2ncnc(N3CCN(c4ccccc4)CC3)c2N(Cc2ccc(Br)cc2)C1=O (stereo unspecified)	inactive
COc1cc2[nH]c3c(N4CCN(c5ccccn5)CC4)ncnc3c2cc1OC	inactive
Clc1ccc(CSc2ncn[nH]2)cc1	inactive
COc1ccc(-c2ccnc3nc(N4CCN(c5ccccc5)CC4)nn23)cc1	inactive
c1ccc(CCN2CN=C(Nc3nc4ccccc4o3)NC2)cc1	inactive
Cc1ccc(NC(=O)COC(=O)c2ccc(=O)n(Cc3ccccc3)n2)cc1F	inactive
COc1cc(OC)nc(Oc2ccccc2C(=O)Oc2ccc(Cl)cc2)n1	inactive
CCNc1nc(NC(C)(C)C)nc(N2CCCCC2)n1	inactive

SMILES	outcome
O=C(CCCC(=O)OCC(=O)c1cccs1)Nc1ccc(Oc2ccccc2)cc1	inactive
COc1ccc(N2COC3c4cccc5cccc(c45)C32)cc1 (stereo unspecified)	inactive
Brc1ccc(-c2ccc(/C=N/Nc3nncc(-c4ccccc4)n3)o2)cc1	inactive
Cn1nnc(NC(=S)NC(=O)c2ccc(-c3ccc(Br)cc3)o2)n1	inactive
Cc1ccc(N/C=C2\C(=O)C3(C)CCC2C3(C)C)cc1C (stereo unspecified)	inactive
Cc1cc(C(=O)N/N=C/c2ccc(-c3ccc([N+](=O)[O-])cc3Cl)o2)n[nH]1	inactive
Cc1ccc(-c2cc(C(F)(F)F)n3nc(C(=O)NCCCn4ccnc4)cc3n2)cc1C	inactive
CCOC(=O)/C(=N\Nc1ccc(Br)cc1)N1CC(C)OC(C)C1 (stereo unspecified)	inactive
C=CCn1c(=O)/c(=C/c2ccc(Cl)cc2)s/c1=C(/C#N)c1nnc2n1CCCCC2	inactive
Nc1ccc2c(c1)oc1ccccc12	inactive
CCOC(=O)NNc1ccccc1	inactive
CC1(CCc2ccccc2)NC(=S)N(c2ccc(Cl)cc2)N1 (stereo unspecified)	inactive
Cn1c(=O)c2[nH]c(-c3ccc(S(=O)(=O)O)cc3)nc2n(C)c1=O	inactive
COc1ccc(NC2=C(C(C)=O)C(c3ccc4c(c3)OCO4)C(C(C)=O)C(C)(O)C2)cc1 (stereo unspecified)	inactive
Nc1ccc(Oc2ccc3c(c2)OCO3)cc1	inactive
Nc1ccc2c(c1)nnn2-c1ccccc1	inactive
O=S(=O)(Nc1ccn(-c2ccccc2)n1)c1ccc(Br)cc1	inactive
Cc1ccc(S(=O)(=O)c2nc(Nc3nccs3)sc2Cl)cc1	inactive
O=C(CSc1nc2cc(Cl)ccc2o1)c1cccs1	inactive
COC12C(COC(N)=O)C3=C(C(=O)C(C)=C(N)C3=O)N1CC1C2N1C (stereo unspecified)	inactive
Oc1ccc(Br)cc1/C=N/Nc1nc(N2CCCCC2)nc(N2CCOCC2)n1	inactive
Nc1ccc(CCc2ccc(N)cc2)cc1	inactive

SMILES	outcome
COc1cc(/C=N/N(C)c2ccccc2)cc(Cl)c1O	inactive
COc1cc2c(-c3ccc4[nH]ccc4c3)c(-c3ccc(C#N)cc3)oc(=O)c2cc1OC	inactive
O=[N+]([O-])c1ccc(-c2ccc(/C=N/c3c(-c4ccco4)nc4ccccn34)o2)cc1	inactive
O=C1NC(=O)/C(=C/c2ccc(-c3cccc([N+](=O)[O-])c3)o2)S1	inactive
O=[N+]([O-])c1ccc(-c2csc(NN=C3CCCC3)n2)cc1	inactive
Nc1c(C(=O)Nc2ccc(Br)cc2)sc2nc(-c3ccco3)ccc12	inactive
CCCCn1cnc2cc(NCc3cccc(OC)c3O)ccc21	inactive
COc1ccc(NC(C#N)c2ccc(OC)cc2)cc1 (stereo unspecified)	inactive
Nc1ccn([C@@H]2O[C@H](CO)[C@@H](O)C2O)c(=O)n1 (stereo partly specified)	inactive
O=C(CSCC(=O)Nc1ccc2ccccc2c1)NCc1ccccc1	inactive
Cn1ccnc1-c1nnn(-c2ccc(Cl)c(Cl)c2)n1	inactive
CCOc1ccc(-n2c(-c3ccc(Br)cc3)c[n+]3c2CCCCC3)cc1	inactive
c1ccc(Cn2nnc3c(N4CCc5ccccc5C4)ncnc32)cc1	inactive
Cn1c(=O)c(C(=O)COC(=O)c2cc(C(F)(F)F)nc3c(C(F)(F)F)cccc23)c(N)n(CC2CC2)c1=O	inactive
Cc1cc(NC(=O)c2noc3c2CCCC3)nn1Cc1ccc(Cl)cc1	inactive
Cc1ccc(NC(=O)/C(Cl)=C\c2ccccc2)cc1	inactive
Nc1ccc2c(c1)Cc1ccccc1-2	inactive
C/C=C(\C)C(=O)Nc1cccc(C2=NOC3(C2)C[C@H](C(N)=O)N(C(=O)c2cc([N+](=O)[O-])cc([N+](=O)[O-])c2)C3)c1 (stereo partly specified)	inactive
